ADAM10 inh: human ADAM10 inhibitors, primary screen, biochemical, QFRET, HTS; actives 0.62% (n = 370,000); inhibition, % at 7 µM; AID 720582, 2013; recombinant ADAM10, EDANS/DABCYL FRET peptide cleavage, 3 h;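 active = inhibition above a per-campaign cutoff equal to the mean of compounds falling between control-based bounds plus 3 SD, cut at about 20% in these data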
NR3A LBD binder: binders of NR3A ligand-binding domain, primary screen, biophysical, differential scanning fluorimetry, uHTS; Glutamate receptor ionotropic, NMDA 3A (GRIN3A) ligand-binding domain; actives 2.5% (n = 340,000); AID 1259313, 2017; Tm shift relative to glycine control, % at 25 µM; NR3A LBD differential scanning fluorimetry, Tm shift; 0% = protein alone, 100% = glycine-bound protein;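 active = melting temperature shift of at least 10% of the positive control shift, at one fixed dose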
ADAM17 inh: ADAM17 inhibitors, primary screen, biochemical, QFRET | Disintegrin and metalloproteinase domain-containing protein 17 (Homo sapiens), P78536 | recombinant ADAM17, EDANS/DABCYL FRET peptide cleavage | inhibition, % at 6.95 µM | actives 0.83% (n = 370,000) | AID 720648, 2013;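 active = inhibition above the mean of compounds lying between control limits plus 3 SD, set per campaign, cut at about 8.5% in these data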
aDG glyco up: activators of alpha-DG glycosylation, primary screen, uHTS, Pro5-aDG cells, AlphaScreen. alpha-DG glycosylation AlphaScreen (IIH6); 0% Pro5, 100% B10-LARGE cell signal. activation, % at 10 µM. actives 0.22% (n = 360,000). AID 624168, 2012;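 active = activation of at least 8% versus controls, or a plate z-score of at least 8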;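 note: Pro5 are CHO cells carrying HIG-tagged alpha-DG that lacks glycosylation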
FAS-TE inh: FAS thioesterase domain inhibitors, primary screen, biochemical, fluorescence intensity, uHTS. Fatty acid synthase (Homo sapiens), P49327. recombinant FAS-TE, OMFH fluorogenic substrate, fluorescence endpoint. inhibition, % at 15 µM. actives 0.67% (n = 360,000);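 active = compounds whose normalised, plate-corrected inhibition of enzyme fluorescence in the single-dose primary screen is 50% or more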
FAS-TE inh conf: FAS thioesterase domain inhibitors, confirmation, biochemical, fluorescence intensity, single concentration. shares compounds with FAS-TE inh. recombinant FAS-TE, OMFH fluorogenic substrate. inhibition, % at 15 µM. actives 45% (n = 2,300). AID 624325, 2012;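 active = compounds inhibiting the enzyme by at least 50% at 15 µM in any one of the replicates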
Numbers stand for hits; . = inactive; / = no result shown. A selection: hits, their analogues and other compounds. The true share with any hit is near 4%.

SMILES	ADAM10 inh	NR3A LBD binder	ADAM17 inh	aDG glyco up	FAS-TE inh	FAS-TE inh conf
NC(=O)C1CCN(C2=C(Cl)C(=O)c3ccccc3C2=O)CC1	.	.	.	.	52	.
O=C(c1ccc([N+](=O)[O-])cc1)N1CCC(Cc2ccccc2)CC1	.	.	.	.	59	54
COc1ccc(/C=N\NC(=O)CNC(=O)C(c2ccccc2)c2ccccc2)cc1[N+](=O)[O-]	.	.	.	.	54	42
Cc1ccc(S(=O)(=O)N2[C@@H](c3ccc(C(C)(C)C)cc3)C(C(=O)O)=CC[C@H]2c2ccc(C(C)C)cc2)cc1	22	.	.	.	76	.
COC(=O)[C@]1(Cc2ccccc2)N[C@H](c2ccc(-c3ccc(F)cc3)cc2)[C@@H]2C(=O)N(C)C(=O)[C@@H]21	.	.	.	.	85.4	.
O=C(Nc1ncc(Br)s1)C(Cc1ccccc1)n1cccc1 (configuration not stated)	.	.	.	.	.	/
O=C1ON=C(c2ccccc2)/C1=C/c1ccc(OS(=O)(=O)c2ccccc2)cc1	.	.	.	.	.	/
CCCCCn1c(=NC(C)=O)c(C#N)cc2c(=O)n3ccccc3nc21	.	.	.	.	61.2	.
CCC(=O)c1ccc(OCC(=O)OCC(=O)Nc2ccc(C)c(S(=O)(=O)N3CCCCC3)c2)cc1	.	.	.	.	.	/
Cc1ccc(-n2[nH]c(C)c(/C=N/Nc3ccc([N+](=O)[O-])cc3[N+](=O)[O-])c2=O)cc1C	.	20	.	.	55	41
CCCC(=O)N(C1CC(C)C(C#N)(C#N)C1(C#N)C#N)N(C)C (configuration not stated)	.	.	.	.	62.0	68.4
O=S(=O)(c1ccccc1)c1nnn2c1nc(NC1CCN(Cc3ccccc3)CC1)c1ccccc12	.	.	.	.	82.5	78.9
O=C(O)c1ccc(/C=N/Nc2ccc(F)cc2F)cc1	.	.	.	.	.	/
COc1ccc(S(=O)(=O)Nc2ccc(N3CCOCC3)cc2)cc1Br	.	.	.	.	.	/
CCOC(=O)c1c(C)nc2sc3c(=O)n(-c4ccc(C(C)=O)cc4)cnc3c2c1-c1ccc(OC)cc1	.	.	.	.	.	/
CNC(=O)c1[nH]cnc1C(=O)N[C@@H](Cc1ccccc1)C(=O)OCc1ccccc1	.	.	.	.	.	/
CCN(CC)S(=O)(=O)c1ccc(N/N=C/c2ccccc2OCC(=O)O)c([N+](=O)[O-])c1	.	.	.	.	.	/
CSc1ccc(C2NN=C(c3ccccc3)S2)cc1 (configuration not stated)	.	.	.	.	.	/
COc1ccc([C@@H]2[C@@H]3C(=O)N(C(C)(C)C)C(=O)[C@@H]3[C@]3(Cc4ccc(Cl)cc4)C(=O)N(c4ccc(C)cc4)C(=O)N23)cc1	.	.	.	.	92	.
O=C(Nc1nc(-c2ccccc2)nc2ccccc12)c1ccc(F)cc1	.	.	.	.	.	/
COC(=O)CN(c1ccc2c(c1)OCCO2)S(=O)(=O)c1ccccc1	.	.	.	.	.	/
COc1cc(/C=C/C(=O)O)cc(S(=O)(=O)Nc2cc(Cl)c(Cl)cc2Cl)c1OC	.	.	.	.	.	/
COc1cc(/C=C/C(=O)OCC(=O)Nc2sc3c(c2C#N)CCC(C)C3)ccc1OCC#N (configuration not stated)	.	.	.	.	64.5	.
CCOC(=O)c1cn[nH]c1NC(=S)Nc1ccc(OC)cc1	.	.	.	.	.	/
Brc1ccc(NCc2nnc3n2CCCCC3)cc1	.	.	.	.	.	/

From PubChem BioAssay
